# Screens as filed in PubChem BioAssay.
# PLK1 PBD inh – blocks phosphopeptide binding to human PLK1 polo-box domain. P53350. Plk1 PBD binding of FITC phosphopeptide, fluorescence polarization. Potency, µM, for the others: max response, negative = inhibition, usual class: inhibitors. 360,000 tested, 2.8% active. AID 720504; note: series mostly up to about 57 µM; nearly all actives have a fitted effect of over 65% in size
# VDR inh – blocks the human vitamin D receptor; 400,000 tested, 0.93% active; P11473; AID 504847; Potency, µM, inactives show max response, negative = inhibition, usual class: inhibitors; VDR-SRC2-3 peptide fluorescence polarization, 2 h
#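 Two reagent solutions held at 4 deg C in the dark were dispensed, compounds pinned at 23 nl, and the mixture incubated 2 h at room temperature. Read-out: fluorescence polarization of VDR–SRC2-3 peptide binding.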
# Sfp PPTase inh – blocks B. subtilis Sfp PPTase activity; Q9F4F7; AID 1490; Biochemical Sfp PPTase activity, qHTS; 310,000 tested, 3.5% active; Potency, µM, for inactives: largest response in the series, negative = inhibition, actives largely listed as inhibitors;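 note: the enzyme is Sfp with the accession as filed and its product quenches rhodamine fluorescence; 0% = enzyme reaction without inhibitor and -100% = no enzyme wells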
#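 Fluorescence-quenching assay with 15 nM Sfp, 5 uM rhodamine-CoA and 12.5 uM BHQ-2-labelled ybbR peptide in pH 7.6 Hepes/MgCl2 buffer. Enzyme was pre-incubated with compound for 15 min at room temperature. Rate was taken from the 30-min fluorescence change (525/598 nm).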
# 12-LOX inh – ALOX12 (human) lipoxygenase inhibition; AID 1671190; purified 12hLO, xylenol orange hydroperoxide absorbance; Potency, µM (top dose mostly 108 µM), for the others: at the highest dose activity change, negative = inhibition, usual class: inhibitors; 580,000 tested, 1.1% active; P18054
# Target sequence (P18054 whole entry, looked up): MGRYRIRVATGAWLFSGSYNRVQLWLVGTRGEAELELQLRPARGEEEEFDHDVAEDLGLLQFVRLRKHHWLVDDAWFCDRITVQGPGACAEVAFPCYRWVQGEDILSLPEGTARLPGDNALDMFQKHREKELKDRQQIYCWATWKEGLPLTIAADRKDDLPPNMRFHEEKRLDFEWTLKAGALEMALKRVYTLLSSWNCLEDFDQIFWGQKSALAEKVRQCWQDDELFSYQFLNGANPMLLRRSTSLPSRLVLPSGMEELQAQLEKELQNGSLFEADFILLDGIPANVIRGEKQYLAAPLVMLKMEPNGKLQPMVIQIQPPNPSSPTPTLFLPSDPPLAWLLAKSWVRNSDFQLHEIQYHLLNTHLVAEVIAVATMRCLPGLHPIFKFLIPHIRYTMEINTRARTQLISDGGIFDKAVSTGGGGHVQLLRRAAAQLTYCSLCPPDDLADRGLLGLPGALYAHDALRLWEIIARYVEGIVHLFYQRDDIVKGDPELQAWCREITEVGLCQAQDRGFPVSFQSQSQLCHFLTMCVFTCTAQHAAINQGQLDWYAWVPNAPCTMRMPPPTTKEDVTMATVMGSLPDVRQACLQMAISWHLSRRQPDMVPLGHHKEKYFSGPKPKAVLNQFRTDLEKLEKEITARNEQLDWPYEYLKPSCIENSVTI
#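 Purified human 12hLO at 150 nM in 25 mM Hepes, 0.01% Triton X-100, pH 7.0, preincubated 15 min at room temperature with compound. Reaction started with 40 uM arachidonic acid, 30 min at room temperature. Hydroperoxide measured by Fe-xylenol orange, 573/405 nm absorbance ratio.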
# * marks the source's active call; other numbers are inactive results; i = inactive; ? = inconclusive; . = not tested or not shown; ! = a repeat was not active. In the library only some 4.2% were active in any assay of this set; here they are far more common. Calls come from the whole dose curve; as a rule, active = well fitted curve in the direction sought with a large enough effect; inconclusive = small, poorly fitted or top-dose-only effect, or another doubt; inactive = no such curve, though single readings can be large; an effect the other way counts as inactive or inconclusive. Unless noted, % is set by controls: 0 for no effect and ±100 for the full control effect; potency is the fitted concentration of half-maximal effect.
SMILES,PLK1 PBD inh,VDR inh,Sfp PPTase inh,12-LOX inh
COc1ccc(Cl)cc1S(=O)(=O)NC(C)C(=O)NCc1ccc2c(c1)OCO2 (stereo not given),24µM*,?,-4%,-23%
N#Cc1c(C#N)c(-c2ccccc2)n(-c2ccccc2)c1N,-13%,1%,2%,143%
CC1CN(CCOc2ccc(F)cc2)CC(C)O1 (stereo not given),1%,3%,-20%,?
Cc1nc2cc(F)ccc2cc1C(=O)N1CCN(S(=O)(=O)c2ccccc2C#N)CC1,.,.,.,-4%
CCNC(=O)COc1ccc(/C=C2\COc3ccccc3C2=O)cc1OC,-22%,35µM*,-4%,-23%
CN(C)c1ccc(/C=C/c2cccc[n+]2[O-])cc1,13%,-15%,8%,0%
O=C(COc1ccc(Cl)cc1)Nc1nc(-c2ccncc2)cs1,9.5µM*,?,22µM*,i
COc1ccc(-c2oc3ccccc3c2C(=O)OCc2ccccc2)cc1,24µM*,-20%,4%,0%
CCCCCCCCCCCCCCCCCCNc1ccn(C2OC(COP(=O)(O)OCC3OC(n4cc(F)c(=O)[nH]c4=O)CC3O)C(O)C2O)c(=O)n1 (stereo not given),27µM*,?,.,?
COc1cc(-c2cc3nc(NCCc4ccc(S(N)(=O)=O)cc4)ccn3n2)cc(OC)c1OC,-2%,.,.,?
Cc1ccc(C(c2c(O)nc3n(c2=O)CCS3)c2c(O)nc3n(c2=O)CCS3)cc1,17µM*,50µM*,?,-28%
COc1ccc(/C=C2/CCC(CN3CCOCC3)C2=O)cc1 (stereo not given),5.3µM*,?,.,?
C[C@H](NC(=O)N1CCn2c1nc1ccccc12)C(=O)N1CCCCC1,8.4µM*,?,1%,14%
COc1ccc(C(=S)N2CCOCC2)cc1OC(=O)c1ccccc1Cl,19µM*,-21%,56µM*,-6%
COc1ccc(C2=NN(C(N)=S)C(c3ccco3)C2)cc1 (stereo not given),-10%,5%,11µM*,?
CCn1c(C)c(C(C)=O)c(N2CCN(c3ccc(OC)cc3)CC2)nc1=S,?,3%,22µM*,?
O=c1c2ccccc2sn1-c1cc(S(=O)(=O)N2CCOCC2)ccc1N1CCOCC1,0.84µM*,18µM*!,0.71µM*,?
CC(=O)n1nc(-c2ccc(Cl)cc2)nc1NCc1ccco1,21µM*,?,4%,10%
Cc1ccc(C(=O)N2CCC(C(=O)NC3CCCC3)CC2)cc1,-9%,-5%,2%,6%
CCC(C)(C)c1ccc(OCCCC[n+]2ccccc2)c(C(C)(C)CC)c1,-12%,-15%,50µM*,?
CNC(=O)CC1CCOC2(CCN(S(=O)(=O)c3ccc(C#N)cc3)CC2)C1 (stereo not given),.,.,.,20%
N/C(=N\OS(=O)(=O)c1ccc2ccccc2c1)c1ccccn1,-21%,7%,63µM*,5%
Cc1ccc2[nH]c(=O)c(CN(CCCO)Cc3nnnn3Cc3ccco3)cc2c1,.,-6%,.,.
Cc1cccc(N2C(=O)/C(=C/c3cccnc3)SC2=S)c1,-10%,-13%,14%,0%
Oc1ccc2ccccc2c1CN1CC2CCC(CC2)C1,-17%,-5%,.,?
SMILES,PLK1 PBD inh,VDR inh,Sfp PPTase inh,12-LOX inh
COc1ccc2ccccc2c1CN1CCN(c2ncc(Cc3ccccc3)cn2)CC1,.,.,.,-17%
CC1=NN(c2ccc(Cl)c(C(=O)O)c2)C(=O)/C1=C\c1ccc(-c2ccc(C(=O)O)cc2)o1,8.4µM*,-30%,-11%,-18%
Cc1nc2ncnn2c(C)c1CCC(=O)N1CCc2ccccc2C1,-2%,0%,17%,-30%
Cc1cc(O)ccc1Nc1nc2ccccc2nc1Nc1ccc(O)cc1C,?,-6%,56µM*,?
COC(=O)N1CCN(Cc2cc(=O)c3cc(F)ccc3[nH]2)CC1,.,.,.,-54%
Cc1ccc(C(=O)N2CCN(Cc3ccc4c(c3)OCO4)CC2)o1,1%,-2%,7%,-26%
CC(=O)Nc1ccc(S(=O)(=O)NNC(=S)NCc2ccco2)cc1,-5%,2%,45µM*,-3%
CCC(C)NC(=O)CSc1nc(-c2ccccc2)cc(C(F)(F)F)n1 (stereo not given),.,.,.,30%
COc1ccc(OC)c(-n2c(-c3cnccn3)n[nH]c2=S)c1,1%,5%,-20%,-17%
Cc1ccccc1OC(=O)n1c(=S)oc2cc(Cl)ccc21,13µM*,-9%,-23%,?
CCOc1ccc(/C=C/C(=O)c2ccccc2)cc1OC,-3%,79µM*,-21%,-6%
CCN1CCc2c(sc(NC(=O)c3ccc(S(=O)(=O)N(C)C4CCCCC4)cc3)c2C(N)=O)C1,.,3%,.,?
CCOc1cc(C(=S)N2CCOCC2)ccc1OS(=O)(=O)c1ccc(OC)cc1,?,-1%,-18%,146%
CCn1c(CSc2nc3ccccc3s2)nnc1SCC(=O)NCC(=O)OC,-1%,-3%,22%,0%
Cn1nc(C(=O)N2CC(C(=O)N3CCOCC3)Oc3ccccc32)c2ccccc2c1=O (stereo not given),.,.,.,-29%
CCOC(=O)C(CNC(=O)c1nccnc1N)Cc1ccccc1 (stereo not given),.,.,.,-48%
COCCNc1ccnc(-c2c(C)noc2C)n1,.,11%,25%,?
Cc1ccc(-c2ccc(SCC(=O)N3CCN(c4ccccc4)CC3)nn2)cc1,7%,0%,-14%,1%
CCC(CC)C(=O)Oc1c(Sc2ccccc2[N+](=O)[O-])c(C)nn1C(C)(C)C,-4%,9%,-16%,3%
CC(=O)NC(CCc1ccc(Cl)c(Cl)c1)c1cccc(O)c(=O)c1 (stereo not given),-18%,.,.,40µM*
CC(O)c1nc2ccccc2n1CC(=O)C(C)(C)C (stereo not given),.,.,.,-21%
Cc1cc(Cl)nc(SCC(=O)c2ccccc2)n1,1%,10%,14%,86%
COc1cccc([C@@H]2Oc3ccc(Br)cc3C[C@H]2OC(=O)Nc2cc(OC)c(OC)c(OC)c2)c1,.,-1%,3%,.
Cc1cc(NC(=O)c2nn3cccnc3c2Cl)no1,0%,11%,10%,14%
O=C(O)CSc1c(-c2ccccc2)c2cc(Cl)ccc2[nH]c1=O,-24%,-25%,71µM*,-17%
SMILES,PLK1 PBD inh,VDR inh,Sfp PPTase inh,12-LOX inh
COc1ccc(OC)c(C(=O)CN2C(=O)N(c3cc(C)cc(C)c3)S(=O)(=O)c3ccccc32)c1,.,8%,.,-22%
CC(C)CCCCCCNC(=S)Nc1ccc(S(=O)(=O)N2CCOCC2)cc1,?,-20%,31%,50µM*
O=C(CN1CCOCC1)Nc1cc(C(F)(F)F)ccc1Cl,21µM*,?,1%,-3%
CCOc1ccc(C(C)=O)cc1N1C(=O)C2C3C=CC(C3=C(C)C)C2C1=O (stereo not given),-5%,-24%,45µM*,-15%
COc1ccc(C(=O)Nc2ccc(NC(=O)c3cccs3)c(OC)c2)cc1Cl,7%,-13%,19%,0%
CCCCC/C=C\C/C=C\C/C=C\C/C=C\CCCCCC(=O)NCCc1ccc(O)c(O)c1,.,3%,-22%,.
C=CCn1c(C)cc(-c2csc(N)n2)c1C,?,41%,40µM*,?
O=C(Cc1cccc(NC(=O)C2CCCN(C(=O)c3ccccc3)C2)c1)Nc1cccc(C(=O)N2CCCCC2)c1 (stereo not given),-5%,-2%,.,-4%
COCc1cc(C)nc(SCC(=O)Oc2ccc(Cl)cc2)c1C#N,-7%,-11%,-25%,-5%
O=C(C[n+]1cccc(C(=O)N/N=C/c2cccc([N+](=O)[O-])c2)c1)c1ccccc1,-6%,1%,.,8%
O=c1c(-c2cc(F)cc(F)c2)nc2cnc(N3CCOCC3)nc2n1CCc1ccccc1,.,4%,1%,0%
